Laboratory results as given in PubChem BioAssay AID504602 (National Center for Advancing Translational Sciences (NCATS), 2011).
Records with an inconclusive call do not appear. Values without a mark were called inactive. Active and inactive are the calls of the source. Calls follow the shape of the dose curve; as a rule, active = well fitted curve in the direction sought with a large enough effect; inconclusive = small, poorly fitted or top-dose-only effect, or effect the other way, or another doubt; inactive = no such curve, though single readings can be large or run the other way.

Assay: Quantitative high throughput screen to test cell viability of anti-malarial compounds targeting the delayed death phenotype
Conditions: HepG2 viability, CellTiter-Glo luminescence, 48 h; series mostly up to 46.1 µM; activity change, negative = cytotoxicity: at the top concentration
Text: The biochemical processes that make this organelle essential for erythrocytic stage parasites are not well understood. However, antibiotics, such as azithromycin and tetracycline, which target the apicoplast translational machinery, have a potent antimalarial effect. […] We have developed a cell-based assay that measures parasite growth based on the expression of an integrated copy of a firefly luciferase reporter. To detect small molecules that cause this 'delayed death' phenotype, erythrocytes infected with the luciferase-expressing parasites were incubated with compounds for either one or two generations, corresponding to 48 and 96 hours, respectively. Compounds that inhibit parasite growth in the second generation, but not the first, should be enriched in antimalarials that target the apicoplast. Growth inhibition is detected by a decrease in luciferase activity. The goal of this counterscreen is to measure the cytoxoxicity (against HepG2 cell line) of a set of anti-malarial compounds that target the delayed death pheonotype as identified by the qHTS assay that inhibit the development of the apicoplast in the malarial parasite Plasmodium falciparum. NIH Molecular Libraries Probe Production Network [MLPCN] NIH Chemical Genomics Center [NCGC] MLPCN Grant: R21 NS059500 Assay Provider: David Fidock and Eric Ekland, Columbia University
Cells were plated at a density of 2000 cells/well/5uL in 1536 well white tissue culture plate with culture medium. Triplicate plates were prepared. Plates were incubated at 37C, 5% CO2 for 5 hours and then 23nL of compounds and positive control were transferred to the assay plates. Tetraoctylammonium bromide was added as a positive control. Plates were then incubated at 37C, 5% CO2 for 48 hours. 5 uL of CellTitler-Glo buffer was added to each well and then incubated for 30 min at room temperature. Luminescence was measured using ViewLux (1 second, slow, 2X).

| Compound | activity change, negative = cytotoxicity [%] | Potency |
| --- | --- | --- |
| C[C@@H]1CN([C@@H](C)CO)C(=O)c2cc(NC(=O)Nc3ccccc3)ccc2O[C@@H](C)CCCCO[C@H]1CN(C)S(=O)(=O)c1ccc(C(F)(F)F)cc1 | -7.97 |  |
| C=CCOC(=O)N(C)C[C@H]1OCCCC[C@H](C)Oc2ccc(NC(=O)Nc3ccccc3)cc2C(=O)N([C@@H](C)CO[Si](C)(C)C(C)(C)C)C[C@H]1C | -5.42 |  |
| COc1ccc(COC[C@H](C)N2C[C@@H](C)[C@H](CN(C)S(=O)(=O)c3ccc(F)cc3)OCCCC[C@H](C)Oc3ccc(NC(=O)Nc4ccccc4)cc3C2=O)cc1 | -15 |  |
| C[C@@H]1CN([C@H](C)CO[Si](C)(C)C(C)(C)C)C(=O)c2cc(NC(=O)Nc3ccccc3)ccc2O[C@@H](C)CCCCO[C@H]1CN(C)S(=O)(=O)c1ccc(F)cc1 | -18 |  |
| C[C@@H]1CN([C@@H](C)CO)C(=O)c2cc(NC(=O)Nc3ccccc3)ccc2O[C@@H](C)CCCCO[C@H]1CN(C)S(=O)(=O)c1cccnc1 | 4.77 |  |
| C[C@@H]1CN([C@@H](C)CO)C(=O)c2cc(NC(=O)Nc3ccccc3)ccc2O[C@@H](C)C/C=C/CO[C@H]1CN(C)S(=O)(=O)c1ccc(F)cc1 | 4.49 |  |
| C[C@@H]1CN([C@@H](C)COC(=O)C(C)(C)C)C(=O)c2cc(NC(=O)Nc3ccccc3)ccc2O[C@@H](C)CCCCO[C@H]1CN(C)S(=O)(=O)c1ccc(F)cc1 | 19.5 |  |
| C[C@@H]1CN([C@@H](C)COC(C)(C)C)C(=O)c2cc(NC(=O)Nc3ccccc3)ccc2O[C@@H](C)CCCCO[C@H]1CN(C)S(=O)(=O)c1ccc(F)cc1 | 4.18 |  |
| COc1ccc(COCCN2C[C@@H](C)[C@H](CN(C)S(=O)(=O)c3ccc(F)cc3)OCCCC[C@H](C)Oc3ccc(NC(=O)Nc4ccccc4)cc3C2=O)cc1 | -2.11 |  |
| C[C@@H]1CN([C@@H](C)COC(=O)c2ccccc2)C(=O)c2cc(NC(=O)Nc3ccccc3)ccc2O[C@@H](C)CCCCO[C@H]1CN(C)C(=O)OC(C)(C)C | -7.44 |  |
| C[C@@H]1CN([C@@H](C)CO)C(=O)c2cc(Nc3nc4ccccc4o3)ccc2O[C@@H](C)CCCCO[C@H]1CN(C)S(=O)(=O)c1ccc(F)cc1 | 11.4 |  |
| Cc1noc(C)c1NC(=O)Nc1ccc2c(c1)C(=O)N(C(C)C)C[C@@H](C)[C@H](CN(C)S(=O)(=O)c1ccc(F)cc1)OCCCC[C@H](C)O2 | 9.18 |  |
| C[C@@H]1CN([C@@H](C)CO)C(=O)c2cc(NC(=O)Nc3ccccc3)ccc2O[C@@H](C)CCCCO[C@H]1CN(C)Cc1ccc(C(F)(F)F)cc1 | 16.6 |  |
| C=CCOC(=O)N(C)C[C@@H]1OCCCC[C@H](C)Oc2ccc(NC(=O)Nc3ccccc3)cc2C(=O)N([C@H](C)COC(=O)c2ccccc2)C[C@H]1C | 19.1 |  |
| C[C@@H]1CN([C@@H](C)COC(=O)c2ccccc2)C(=O)c2cc(NC(=O)Nc3ccccc3)ccc2O[C@@H](C)CCCCO[C@H]1CN(C)S(=O)(=O)c1ccc(F)cc1 | 3.02 |  |
| COCCOC(=O)N(C)C[C@@H]1OCCCC[C@H](C)Oc2ccc(NC(=O)Nc3ccccc3)cc2C(=O)N([C@@H](C)CO)C[C@H]1C | 6.18 |  |
| CC(C)NC(=O)Nc1ccc2c(c1)C(=O)N([C@@H](C)CO)C[C@@H](C)[C@H](CN(C)S(=O)(=O)c1ccc(F)cc1)OCCCC[C@H](C)O2 | 16.9 |  |
| C[C@@H]1CN([C@@H](C)CO)C(=O)c2cc(NC(=O)Nc3ccccc3)ccc2O[C@@H](C)CCCCO[C@H]1CN(C)C(=O)OC(C)(C)C | -7.33 |  |
| C[C@@H]1CN([C@@H](C)CO)C(=O)c2cc(NC(=O)Nc3ccccc3)ccc2O[C@@H](C)CCCCO[C@H]1CN(C)S(=O)(=O)c1cccc(F)c1 | 4.87 |  |
| C=CCOC(=O)N(C)C[C@@H]1OCCCC[C@H](C)Oc2ccc(NC(=O)Nc3ccccc3)cc2C(=O)N([C@@H](C)CO)C[C@H]1C | -17.9 |  |
| C[C@@H]1CN([C@@H](C)CO)C(=O)c2cc(NC(=O)Nc3ccccc3)ccc2O[C@@H](C)CCCCO[C@H]1CN(C)S(=O)(=O)c1ccccc1F | 7.68 |  |
| C[C@@H]1CN([C@@H](C)CN=[N+]=[N-])C(=O)c2cc(NC(=O)Nc3ccccc3)ccc2O[C@@H](C)CCCCO[C@H]1CN(C)S(=O)(=O)c1ccc(F)cc1 | -2.67 |  |
| C[C@@H]1CN(CCO[Si](C)(C)C(C)(C)C)C(=O)c2cc(NC(=O)Nc3ccccc3)ccc2O[C@@H](C)CCCCO[C@H]1CN(C)S(=O)(=O)c1ccc(F)cc1 | -5.91 |  |
| C[C@@H]1CN([C@@H](C)CO)C(=O)c2cc(NC(=O)Nc3ccccc3)ccc2O[C@@H](C)C/C=C\CO[C@H]1CN(C)S(=O)(=O)c1ccc(F)cc1 | 25.5 |  |
| C[C@@H]1CN([C@@H](C)CO)C(=O)c2cc(N)ccc2O[C@@H](C)CCCCO[C@H]1CN(C)S(=O)(=O)c1ccc(F)cc1 | 8.01 |  |
| Cc1noc(C)c1NC(=O)Nc1ccc2c(c1)C(=O)N([C@@H](C)CO)C[C@@H](C)[C@H](CN(C)S(=O)(=O)c1ccc(F)cc1)OCCCC[C@H](C)O2 | 12.1 |  |
| C[C@@H]1CN(CCO)C(=O)c2cc(NC(=O)Nc3ccccc3)ccc2O[C@@H](C)CCCCO[C@H]1CN(C)S(=O)(=O)c1ccc(F)cc1 | -1.25 |  |
| COCOC[C@H](C)N1C[C@@H](C)[C@H](CN(C)S(=O)(=O)c2ccc(F)cc2)OCCCC[C@H](C)Oc2ccc(NC(=O)Nc3ccccc3)cc2C1=O |  | 7.91 µM (active) |
| C[C@@H]1CN(C)C(=O)c2cc(NC(=O)Nc3ccccc3)ccc2O[C@@H](C)CCCCO[C@@H]1CN(C)S(=O)(=O)c1ccc(F)cc1 | 16.5 |  |
| C[C@@H]1CN([C@@H](C)CO[Si](C)(C)C(C)(C)C)C(=O)c2cc(NC(=O)Nc3ccccc3)ccc2O[C@@H](C)CCCCO[C@H]1CN(C)S(=O)(=O)c1ccc(F)cc1 | -14.3 |  |
